A number with no mark means an inactive call. Active and inactive are the calls of the source.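 Rule for the calls, unless noted: active = viability loss from added drug above about 55%, and viability with drug at most 40%, in both replicates (limit read from the data, passing the limit was not always enough); inconclusive = both conditions met in only one replicate; inactive = neither replicate meets both conditions.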

A short description of the first test: H69AR cell proliferation blockers – human, duplicate replicates, primary screen (AID 580;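 active = viability at or under a set limit in both replicates, limit being median viability minus 3 SD, cut at about 48% in these data, passing the limit was not always enough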;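 note: 100% = mean luminescence of untreated wells and 0% = no signal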). Conditions: H69AR lung tumor cells viability, ATP luminescence, 72 h; at 10 µM; stronger effect = lower value.
Consider `CC(C)(O)C#Cc1ccc(C(=O)N2CCN(C(=O)c3ccco3)CC2)cc1`, for which the viability is 96.9%. On the same count and under the same terms, the value for `COC(=O)C1=C(C)Nc2nnnn2C1c1ccc(Cl)cc1Cl` (configuration not stated) was 93.3%; that for `CC(NC(=O)C1CC1)C(c1cccs1)N1CCN(c2ccccc2)CC1` (configuration not stated) was 89.5%.

On to `O=C(Nc1c(C(=O)NCc2ccco2)cnn1-c1ccccc1)c1ccc(F)cc1`, for which the viability is 96.9%. The same measure, in the same setting: the value for `COc1ccc(-n2c(Cc3cccn3C)nnc2SCC(=O)Nc2cccc(Cl)c2)cc1` was 85.3%; that for `CCOC(=O)N1CCN(C(=O)c2ccc3nc4ccsc4c(=O)n3c2)CC1` was 89.4%; that for `CCC(C)C(=O)Nc1nc2c(s1)C(=O)CC(C)(C)C2` (configuration not stated) was 89.5%. For the molecule `COc1cc2c(cc1OC)CN(C(=O)CSc1nc3[nH]ncc3c(=O)n1-c1ccccc1)CC2`, the viability was 91.7%. The same measure, in the same setting: the value for `CC(NC(=O)c1cc2c(=O)n(C)c3ccccc3c2n1C)c1ccc2c(c1)OCCO2` (configuration not stated) was 42.7% (active); that for `O=C(C1CCCN1S(=O)(=O)c1cccc2cccnc12)N1CCn2c1nc1ccccc12` (configuration not stated) was 94.1%; that for `CCn1c(SCC(=O)Nc2cc(C)ccc2C)nc2c(c1=O)SC(C)C2` (configuration not stated) was 83.1%. On the same count and under the same terms, the value for `CCOC(=O)c1sc2nc(NC(=O)COc3ccccc3)sc2c1C` was 69.4%; that for `Cc1ccc(-n2ncc3c(N4CCCC(C)C4)ncnc32)c(C)c1` (configuration not stated) was 61.6%. Same read-out and setting: the value for `O=C(O)C1C2C=CC3(CN(C4CCCC4)C(=O)C13)O2` (configuration not stated) was 83.7%; that for `CCCCSc1nc2c(cnn2-c2ccc(F)cc2)c(=O)[nH]1` was 74%.

Turning to `CCCCCn1c(=O)[nH]c2cc(C(=O)NCCN3CCOCC3)ccc2c1=O`, the viability is 105%.

`Cc1ccc(-c2cc3nc4c(c(=O)n3[nH]2)CCCC4)cc1`: the viability is 91.9%. On the same count and under the same terms, the value for `CCCOC(=O)c1[nH]c2c(c1C)C(=O)CC(c1cc(OC)c(OC)c(OC)c1)C2` (configuration not stated) was 74.2%; that for `COc1cccc(-c2nc3n(n2)C(c2ccccc2Cl)C(C(N)=O)=C(C)N3)c1` (configuration not stated) was 90.4%.

For the molecule `Cc1c(NC(=O)c2ccc(Br)o2)c(=O)n(-c2ccccc2)n1C`, the viability is 91.2%.

Regarding `COc1ccc(-c2nc(CS(=O)CC(=O)NCc3ccccn3)c(C)o2)cc1` (configuration not stated), the viability is 92.9%.

In the case of `CCOc1cc(C2NC(=O)NC(O)(C(F)(F)F)C2C(=O)c2ccccc2)ccc1OC` (configuration not stated), the viability is 102%.

`CN(CCCNC(=O)c1cn(C)c2ccc(S(=O)(=O)N(C)C)cc2c1=O)c1ccccc1`: the viability was 87.7%.

A further test is described as follows: MRP1 drug-resistance reversers in H69AR cells – cell-based, doxorubicin co-treatment, pilot screen (AID 601). Conditions: H69AR cells + 2 uM doxorubicin, CellTiter-Glo, 72 h; at 10 µM; stronger effect = higher value.
Regarding `Cc1ccc(CNC(=O)C2CCCN(S(=O)(=O)c3cnc[nH]3)C2)cc1` (configuration not stated), the differential viability (reversal) is 13.9%.

As to `COc1cc2c(cc1OC)C(c1ccc(C)o1)CC(=O)N2` (configuration not stated), the differential viability (reversal) is 9.42%.

With `COc1ccc(S(=O)(=O)Nc2ccc(F)c(Cl)c2)cc1OC`, the differential viability (reversal) was 4.3%. Same read-out and setting: the value for `O=C(OCCN(CCOC(=O)c1ccncc1)S(=O)(=O)c1cccs1)c1ccncc1` was 6.43%.

On to `N#CCCN(Cc1cccnc1)C(=O)Nc1ccc(Cl)c(Cl)c1`, for which the differential viability (reversal) was 9.8%.

On to `NC(=O)CN1C(=O)C(O)(CC(=O)c2ccccc2O)c2ccccc21` (configuration not stated), for which the differential viability (reversal) was -5.2%.

As for `CCCOc1ccc(C2C(C(=O)OC)=CN(CCOC)C=C2C(=O)OC)cc1`, the differential viability (reversal) is -2.27%. On the same count and under the same terms, the value for `C(=N\c1c(-c2ccccc2)nc2n1CCS2)/c1ccccc1` was 10.5%. On the same count and under the same terms, the value for `COC(=O)c1cn(NC(=O)C2CCCO2)c(=O)c2ccccc12` (configuration not stated) was 4.83%; that for `CCN1CCN(C(=O)C2CC(c3ccc(F)cc3)=NO2)CC1` (configuration not stated) was 24.1%; that for `CCOC(=O)C1CCN(Cc2ccc(OC)c(C)c2OC)CC1` was 3.22%. Same read-out and setting: the value for `Cn1c(NC(=O)c2ccccc2NC(=O)C(C)(C)C)nc2ccccc21` was -16.9%. Turning to `Cc1cccc(CN2CCC(CNC(=O)C3CCCN(S(=O)(=O)c4cnc[nH]4)C3)CC2)c1` (configuration not stated), the differential viability (reversal) is 2.14%. Turning to `CC1CC(NC(=O)c2cnc3n(c2=O)CCS3)CC(C)(C)C1` (configuration not stated), the differential viability (reversal) is 6.09%. Still for that read-out and setting: the value for `CC1CCCN(S(=O)(=O)c2coc(C(N)=O)c2)C1` (configuration not stated) was -23.4%; that for `O=C(NCc1ccc2c(c1)OCO2)C1CCCN(S(=O)(=O)c2cccc3cccnc23)C1` (configuration not stated) was 5.17%. In the case of `CC(C)(O)C#Cc1ccc(C(=O)N2CCN(C(=O)c3ccco3)CC2)cc1`, the differential viability (reversal) was 8.95%. Still for that read-out and setting: the value for `COC(=O)C1=C(C)Nc2nnnn2C1c1ccc(Cl)cc1Cl` (configuration not stated) was -5.04%; that for `CC(NC(=O)C1CC1)C(c1cccs1)N1CCN(c2ccccc2)CC1` (configuration not stated) was -4.32%; that for `O=C(Nc1c(C(=O)NCc2ccco2)cnn1-c1ccccc1)c1ccc(F)cc1` was 4.25%. The same measure, in the same setting: the value for `COc1ccc(-n2c(Cc3cccn3C)nnc2SCC(=O)Nc2cccc(Cl)c2)cc1` was -2.28%; that for `CCOC(=O)N1CCN(C(=O)c2ccc3nc4ccsc4c(=O)n3c2)CC1` was -1.36%; that for `CCC(C)C(=O)Nc1nc2c(s1)C(=O)CC(C)(C)C2` (configuration not stated) was 1.27%.

With `COc1cc2c(cc1OC)CN(C(=O)CSc1nc3[nH]ncc3c(=O)n1-c1ccccc1)CC2`, the differential viability (reversal) was 11.6%. On the same count and under the same terms, the value for `CC(NC(=O)c1cc2c(=O)n(C)c3ccccc3c2n1C)c1ccc2c(c1)OCCO2` (configuration not stated) was -20.9%; that for `O=C(C1CCCN1S(=O)(=O)c1cccc2cccnc12)N1CCn2c1nc1ccccc12` (configuration not stated) was 1.47%; that for `CCn1c(SCC(=O)Nc2cc(C)ccc2C)nc2c(c1=O)SC(C)C2` (configuration not stated) was 15.4%.

As for `CCOC(=O)c1sc2nc(NC(=O)COc3ccccc3)sc2c1C`, the differential viability (reversal) is -10%.

`Cc1ccc(-n2ncc3c(N4CCCC(C)C4)ncnc32)c(C)c1` (configuration not stated): the differential viability (reversal) is 38.2%.

As to `O=C(O)C1C2C=CC3(CN(C4CCCC4)C(=O)C13)O2` (configuration not stated), the differential viability (reversal) is -9.36%.

In the case of `CCCCSc1nc2c(cnn2-c2ccc(F)cc2)c(=O)[nH]1`, the differential viability (reversal) was -10.8%. Still for that read-out and setting: the value for `CCCCCn1c(=O)[nH]c2cc(C(=O)NCCN3CCOCC3)ccc2c1=O` was 16.1%; that for `Cc1ccc(-c2cc3nc4c(c(=O)n3[nH]2)CCCC4)cc1` was -1.42%; that for `CCCOC(=O)c1[nH]c2c(c1C)C(=O)CC(c1cc(OC)c(OC)c(OC)c1)C2` (configuration not stated) was 9.54%. On the same count and under the same terms, the value for `COc1cccc(-c2nc3n(n2)C(c2ccccc2Cl)C(C(N)=O)=C(C)N3)c1` (configuration not stated) was 14.6%; that for `Cc1c(NC(=O)c2ccc(Br)o2)c(=O)n(-c2ccccc2)n1C` was 5.07%. Still for that read-out and setting: the value for `COc1ccc(-c2nc(CS(=O)CC(=O)NCc3ccccn3)c(C)o2)cc1` (configuration not stated) was 8.14%. For `CCOc1cc(C2NC(=O)NC(O)(C(F)(F)F)C2C(=O)c2ccccc2)ccc1OC` (configuration not stated), the differential viability (reversal) was 5.23%. Still for that read-out and setting: the value for `CN(CCCNC(=O)c1cn(C)c2ccc(S(=O)(=O)N(C)C)cc2c1=O)c1ccccc1` was 17.1%.

(Values after PubChem BioAssay.)
